# Shown are actives, neighbours in structure and some others; about 0.71% of the full set was active somewhere.
# TRb-SRC2 inh – qHTS for Inhibitors of the Interaction of Thyroid Hormone Receptor and Steroid Receptor Coregulator 2 | Thyroid hormone receptor beta (Homo sapiens), P10828 | TRbeta-SRC2 peptide binding, fluorescence polarization; receptor liganded with 1 µM T3 | Potency, µM (titrated, usually from 106 µM), for inactives: at the top dose activity change, negative = inhibition, hits mostly inhibitors | 280,000 tested, 0.065% active | AID 1469, 2008;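 note: potency is the fitted concentration of half-maximal effect; plate controls were bound peptide for no effect and peptide without receptor for full effect; nearly all actives have a fitted effect of over 50% in size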
#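 Polarization signal, normalized between peptide-alone and full complex controls, measured compound effects on T3-liganded human TRb LBD (0.6 uM) binding 20 nM Texas Red SRC2 peptide after 5 hr.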
# CBFb-RUNX1 inh – qHTS Assay for Compounds Blocking the Interaction Between CBF-beta and RUNX1 for the Treatment of Acute Myeloid Leukemia; Runt-related transcription factor 1 (Homo sapiens) + Core-binding factor subunit beta …; AlphaScreen CBFb-His/RUNX1-biotin binding, biochemical; Potency, µM (series often up to 59.8 µM), inactives show at the top dose activity, negative = inhibition, actives largely listed as inhibitors; 230,000 tested, under 10 active; note: % of control where 0% means no effect
#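 Inhibition was taken as any reduction in AlphaScreen signal from the CBF-beta–RUNX1 pair (His and biotin tags, 30 nM each), measured after compound (15 min) and bead (90 min) incubations at room temperature.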
# GoLoco inh red – qHTS Assay for Inhibitors of RGS12 GoLoco Motif Activity (Red Fluorophore) | Guanine nucleotide-binding protein G(i) subunit alpha-1 (Homo sapiens), P63096 | Gai1:RGS12 GoLoco peptide FP, rhodamine, 10 min | Potency, µM (highest dose often 61.6 µM), inactives show at the highest dose activity, negative = inhibition, actives largely listed as inhibitors | 230,000 tested, 0.44% active | AID 880, 2007; active = well fitted inhibition curve with a large enough effect, not every such curve was filed as active; inactive = no such curve, though single readings can be large or run the other way; note: potency is the fitted concentration of half-maximal effect; % is set by controls: 0 for no effect and ±100 for the full control effect; nearly all actives have a fitted effect of over 30% in size
# Target sequence (P63096 whole entry, looked up): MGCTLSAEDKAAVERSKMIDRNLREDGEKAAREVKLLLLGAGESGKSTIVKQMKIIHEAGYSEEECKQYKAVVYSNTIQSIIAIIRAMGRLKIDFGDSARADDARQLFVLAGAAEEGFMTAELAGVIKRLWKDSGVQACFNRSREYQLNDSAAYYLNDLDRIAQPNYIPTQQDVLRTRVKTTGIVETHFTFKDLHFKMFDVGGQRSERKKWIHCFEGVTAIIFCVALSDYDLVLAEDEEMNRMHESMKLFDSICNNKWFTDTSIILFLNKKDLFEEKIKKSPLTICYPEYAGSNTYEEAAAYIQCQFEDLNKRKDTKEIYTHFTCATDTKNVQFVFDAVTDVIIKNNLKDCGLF
# Epigenetic derep – Quantitative High-Throughput Screen for Regulators of Epigenetic Control. murine LDR cells, GFP reporter derepression, 30 h. Potency, µM (top dose mostly 53.9 µM), for inactives: top-dose GFP activation, hits mostly activators. 280,000 tested, 0.2% active. AID 1865, 2009; note: potency is the fitted concentration of half-maximal effect; % of control where 0% means no effect; nearly all actives have a fitted effect of over 60% in size
#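 GFP-positive cell count by laser-scanning cytometry (objects 20–120 um) after 30 h, 37 C compound exposure of murine LDR cells; reporter is CMV-GFP integrated at a silenced locus, inducible by HDAC or DNMT inhibitors.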
# TexasRed fluor – Total Fluorescence Counterscreen for Inhibitors of the Interaction of Thyroid Hormone Receptor and Steroid Receptor Coregulator 2. TRb/SRC2 Texas Red total fluorescence interference. 280,000 tested, 0.29% active. AID 1479, 2009. Potency, µM (series often up to 106 µM), inactives show at the top dose fluorescence change, negative = quenching; active = well fitted curve in either direction with a large enough effect; inconclusive = small, poorly fitted or top-dose-only effect; note: potency is the fitted concentration of half-maximal effect; % is set by controls: 0 for no effect and ±100 for the full control effect
#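 Human TRβ ligand-binding domain (0.6 uM) and Texas Red SRC2 peptide (20 nM) in Tris buffer with 1 uM T3 and 5% DMSO were incubated with pinned compound for 5 hr at ambient temperature. Total fluorescence was computed as S + 2P (555/632 nm).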
# Starred values were filed as active, the others as inactive; ? = inconclusive; . = no result shown; ! = a repeat was not active; [ ] = another dose, or the depositor's remark. Unless noted, calls come from the whole dose curve; as a rule, active = well fitted curve in the direction sought with a large enough effect; inconclusive = small, poorly fitted or top-dose-only effect, or another doubt; inactive = no such curve, though single readings can be large; an effect the other way counts as inactive or inconclusive.
SMILES,TRb-SRC2 inh,CBFb-RUNX1 inh,GoLoco inh red,Epigenetic derep,TexasRed fluor
Cc1nnc(Nc2ccccc2)n(N)c1=O,5%,-4%,3%,0%,-1%
CSc1nc(N)nc(SCC(=O)Nc2cccc(F)c2)c1C#N,?,-3%,16%,-1%,1.3µM*[quencher]
CN1CCN(C2=CC3=CC(=C(C#N)C#N)CCC3CC2)CC1 (centres undefined),-12%,-24%,23%,?,1%
O=C1c2ccccc2C(=O)c2c(Nc3ccc(CCO)cc3)ccc(O)c21,5%,.,6%,1%,-7%
CCS(=O)(=O)N1CC(=O)N(c2ccc(Cl)cc2)C(C)(C(=O)NC2CCCCCC2)C1 (centres undefined),-5%,.,.,1%,18µM*[quencher]
N#Cc1cccc(CS(=O)(=O)c2nnnn2C2CCCCC2)c1,6%,15%,3%,1%,-3%
CC(=O)OC[C@@]1(O)C[C@@]23CC[C@@H]4c5ccoc5CC[C@@]4(C)[C@@H]2CCC1C3,-1%,-11%,2%,-1%,-1%
CCOC(=O)N1CCN(Cc2nc3cc(NC(=O)c4ccccc4OC)ccc3n2C(C)C)CC1,-3%,.,.,-2%,8%
O=C(NCCc1c[nH]c2ccccc12)c1ccccc1O,-2%,-2%,.,.,-2%
CCCCNS(=O)(=O)c1ccccc1,-3%[201 µM],.,.,.,-3%[201 µM]
CCCN(CCC)CC(O)Cn1cc(/C=C/C(=O)c2ccc(Br)cc2)c2ccccc21 (centres undefined),-2%,.,.,16µM*,-2%
CCN(CC)c1ccc2cc(-c3nnc(-c4ccccc4)o3)c(=O)oc2c1,3%,2%,9%,3.2µM*,-5%
C=CCc1cc(C)ccc1OCC(O)CN1CCN(c2ccccc2)CC1 (centres undefined),-15%,-1%,-10%,9%,1%
CC(=O)Nc1cc2c(cc1C(=O)c1ccccc1)OCCO2,7%,12%,4%,0%,1%
COc1ccccc1NC(=O)CC(C)=O,-1%[201 µM],.,.,.,-3%[201 µM]
CCn1c(CSc2nccn2C)nc2cc(C(=O)O)ccc21,?,23%,16µM*,6%,13µM*[fluorescent]
Cc1ccc(-c2csc(N3N=C(c4ccccc4)/C(=C\c4ccc(N(C)C)cc4)C3=O)n2)cc1,?,-7%,29%,0%,40µM*[quencher]
CC[N+]1(CC(O)COC2CC(C)CC(C)(C)C2)CCOCC1 (centres undefined),-1%,9%,5.6µM*,-2%,-2%
CCn1cc(C(=O)Nc2ccc(C(C)C)cc2)c2cc(OC)c(OC)cc2c1=O,3%,.,.,-1%,0%
CCc1ccc(/C(C)=N\Nc2ccc([N+](=O)[O-])cc2)cc1,-1%,11%,26%,-1%,2%
COc1ccc(-c2cn3c(n2)sc2cc(C(=O)Nc4cc(OC)cc(OC)c4)ccc23)cc1,-15%,.,.,7%,0.0007µM*[quencher]
Cc1ccc(NC(=O)CSc2nc(C)c(Cc3ccccc3)c(=O)[nH]2)cc1C,?,-2%,0%,3%,40µM*![quencher]
C/C(=N\Nc1ccc([N+](=O)[O-])cc1)c1ccc(N)cc1,-27%[53 µM],-3%,16%,-1%,0.32µM*[quencher]
COC(=O)C1=C(C(=O)OC)[C@@H]2N(Cc3ccccc3)c3ccccc3[C@@]23C[C@@H](C(=O)OC)N(S(=O)(=O)c2ccc(OC)cc2)C3=N1,4%[11.2 µM],-13%[13.1 µM],2%[14.2 µM],.,-5%[11.2 µM]
CCOC(=O)c1cc(N)cc([N+](=O)[O-])c1,3%,-1%,-4%,1%,-2%
SMILES,TRb-SRC2 inh,CBFb-RUNX1 inh,GoLoco inh red,Epigenetic derep,TexasRed fluor
CCCCN(c1ccccc1)S(=O)(=O)c1cccc2cccnc12,1%,?,2%,1%,0%
Cc1ccc(NC(=O)c2sc3nc(-c4ccncc4)ccc3c2N)cc1,-30%,.,.,22µM*,?
CCOc1cc(CNc2ccc(O)cc2)cc(Br)c1OCc1ccccc1F,32µM*,-7%,-23%,?,?
OCc1cc2c(cn1)[nH]c1ccccc12,0%,-2%,3%,1%,-2%
CCOC(=O)c1ccc(-c2ccc(/C=C(\C#N)C(=O)Nc3ccc(C)cc3OC)o2)cc1,2%,.,.,7%,7%
COC(=O)CCCCCCCCCC[N+]1(C)CCCCC1,-10%,1%,11µM*,2%,1%
CC(C)C[C@H](NC(=O)CNC(=O)[C@@H]1CCCN1C(=O)[C@H](CCCNC(=N)N)NC(=O)[C@H](CC(=O)O)NC(=O)[C@@H](NC(=O)[C@H](CC(N)=O)NC(=O)[C@@H](NC(=O)[C@H](CC(=O)O)NC(=O)CNC(=O)[C@@H](NC(=O)[C@@H](NC(=O)[C@H](C)NC(=O)[C@@H](N)CCC(N)=O)[C@@H](C)O)C(C)C)C(C)C)[C@@H](C)O)C(=O)N[C@@H](CC(C)C)C(=O)N[C@@H](CC(=O)O)C(=O)N[C@@H](CC(C)C)C(=O)N[C@@H](CCCCN)C(=O)O,-3%,9%,.,.,-3%
Cc1ccc(NC(=O)c2ccc(NCCN)c([N+](=O)[O-])c2)cc1,3%,-5%,10%,-3%,-1%
O=C(Cn1cnc2ccccc21)Nc1ccc(SC(F)F)cc1,5%,13%,7%,-1%,-2%
COc1ccc(-c2nnc(Nc3ccc(CC(N)=O)cc3)c3ccccc23)cc1,?,-7%,-4%,0%,35µM*[quencher]
CCOC(=O)c1nn(-c2ccc(Cl)cc2Cl)c(=N)c(C#N)c1C,22%,?,139%,11µM*,20%
CCc1ccc(/C=C2\CN(CC)Cc3c2nc2ccccc2c3C(=O)O)cc1,-4%,0%,-22%,16µM*,-8%
NC(C(=O)O)c1ccc(P(=O)(O)O)cc1 (centres undefined),3%,0%,4%,2%,0%
CCC(/C=C1\Sc2ccc(OC)cc2N1CC)=C\c1sc2ccc(OC)cc2[n+]1CCCS(=O)(=O)[O-],?,-17%,-188%,-2%,40µM*[fluorescent]
N=c1n(CC(=O)c2ccc([N+](=O)[O-])cc2)c2ccccc2n1Cc1ccccc1,-5%,2%,11%,22µM*,-2%
COc1ccc(-c2ccc(NS(=O)(=O)c3ccc(F)c(C(F)(F)F)c3)cc2)nn1,-4%,.,.,0%,224µM*[quencher]
COc1cc(/C=C(\C#N)c2nc(-c3cc4ccccc4oc3=O)cs2)ccc1O,-2%,-9%,105%,4.5µM*,-6%
COc1ccc(OC)c(Nc2nc(=O)c3cccnc3s2)c1,4%,-4%,25µM*,7%,-1%
COc1ccc(-c2noc(CCC(=O)Nc3cccnc3)n2)cc1OC,-7%,-7%,16%,4%,-1%
